# According to ChEMBL document CHEMBL3988442, “University of Dundee, Small-Polar-MMV Screening Library” (2021):
# In all, about 69,000 compounds went through this assay and about 950 (1.4%) showed an effect of 50% or more. Shown is part of a subset that was picked to be rich in strong results.
# System: Mycobacterium tuberculosis
# Assay: Cornell M. t heat shock assay; note: in the data most compounds retested in dose-response had high values
# Type: functional, organism-based
# Parameters: dose or concentration left out as unconfirmed
row,Compound,Percent Effect
1,CCc1nnc2n1CCN(Cc1csc(-c3cnn(C)c3)n1)C2,103.2%
2,CCc1c(C)[nH]c(C2(N)CCCCC2)nc1=O.Cl,-31.03%
3,NCC1CN(c2nc(-c3ccccc3)nc3c2CCNCC3)CCO1 (stereo not drawn),43.48%
4,CS(=O)(=O)N[C@@H]1CN(C(=O)c2cc3ccccc3s2)C[C@H]1O,101.8%
5,CN(C)S(=O)(=O)N1C[C@H]2C[C@H](C(=O)Nc3ccccc3)[C@@H](C1)O2,3.45%
6,OC1(CN2CCOC(CNc3cccnn3)C2)CCCCC1 (stereo not drawn),9.895%
7,C=C1C(C)(C)[C@H]2CC[C@]1(C(=O)N1CCC(n3cc(CO)nn3)CC1)C2,11.02%
8,O=C(NCc1cccnc1)N1CCc2ncnc(NC3CC3)c2CC1.O=C(O)C(F)(F)F,-0.2594%
9,CC[C@@H]1N(C)CCC[C@]12CCC(=O)N2Cc1ccncc1.O=C(O)C(F)(F)F.O=C(O)C(F)(F)F,-9.742%
10,COc1ccc(CNCC2CCN(c3ccccc3OC)C2)cc1O (stereo not drawn),2.532%
11,CN(C)CCN1CCCC12CCCN(C(=O)c1cccnc1)C2.O=C(O)C(F)(F)F.O=C(O)C(F)(F)F (stereo not drawn),-7.014%
12,O=C(CC1CC1)N1C[C@@H]2CCN(c3cccnc3)C[C@@H]2C1.O=C(O)C(F)(F)F,-11.14%
13,CCc1noc(CS(=O)(=O)Cc2nc(Cc3ccccc3)no2)n1,-8.996%
14,COc1ccc(CN(Cc2cncn2C)CC2CCCO2)cc1OC.O=C(O)CC(O)(CC(=O)O)C(=O)O (stereo not drawn),-6.379%
15,COCCNC(=O)Cn1c(-c2cccc(F)c2)nc(C)c(CCO)c1=O,66.78%
16,CCOc1cccc2c1OCC(=O)N(c1ccc3c(c1)OCCO3)C2,11.44%
17,Cc1cc(NC(=O)C(C)N2CCCN(c3nccs3)CC2)on1 (stereo not drawn),10.96%
18,COc1ccccc1N1CCC(NCc2c(C)noc2C)C1 (stereo not drawn),-23.49%
19,N#Cc1cccc(OC23CCCN(CC2)C3)c1 (stereo not drawn),-19.96%
20,Cn1cccc1C(=O)N1CC[C@@H]2[C@@H]1CC(=O)N2CCN1CCOCC1.O=C(O)C(F)(F)F,-25.84%
21,Cc1ccc(-c2nc(CN3CCOC(Cn4cccn4)C3)no2)cc1 (stereo not drawn),60.58%
22,Clc1ccc(COCC2CCN(Cc3ccccn3)CC2)cc1.O=C(O)C(=O)O,53.14%

row,Compound,Percent Effect
1,Cl.O=C(C1CCC1)N1C[C@@H](c2ccsc2)[C@@H]2CN(C3CCCCC3)CC[C@@H]21,-50.24%
2,COc1coc(C(=O)Nc2nc(C)cs2)cc1=O,66.21%
3,CC1CCN(C(=O)[C@H]2CC[C@@H]3[C@@H](CCN3Cc3nccs3)O2)CC1.O=C(O)C(F)(F)F,-10.06%
4,CCc1nc(C2CCCN2Cc2nccn2Cc2ccccc2)no1 (stereo not drawn),20.06%
5,Cl.FC(F)CNc1cnc(C2CCNCC2)cn1,9.975%
6,C[C@@H]1CN(Cc2c[nH]c(CC3CCCC3)n2)CC[C@]1(C)O,-1.066%
7,Cn1ccnc1CN1CCC2(CC1)CCN(c1ccccc1)C2=O.O=C(O)C(F)(F)F,8.178%
8,CN(C)CCN1C(=O)CCC12CCN(Cc1cccs1)CC2.O=C(O)C(F)(F)F.O=C(O)C(F)(F)F,-4.329%
9,CC(C)NC(=O)[C@H]1C[C@H]2OCC[C@H]2N(Cc2ccc3ccccc3n2)C1.O=C(O)C(F)(F)F.O=C(O)C(F)(F)F,-9.211%
10,Cc1cc(=O)[nH]c(-n2nc(-c3ccccc3)cc2N)n1,105.3%
11,O=C(O)C(F)(F)F.O=C(O)C(F)(F)F.c1ccc(OCC2C[C@@H]3[C@@H](C2)OCCN3Cc2ccoc2)nc1 (stereo partly drawn),14.26%
12,COc1cc(C(=O)NS(=O)(=O)c2cccc(C#N)c2)cc(OC)c1Br,-8.929%
13,Cc1noc(C)c1CN1CC[C@H]2[C@@H]1CCC(=O)N2CC1CCOCC1.O=C(O)C(F)(F)F,19.97%
14,CN(C)C(=O)C1OC2(CCNCC2)c2ccccc21.O=C(O)C(F)(F)F (stereo not drawn),-39.36%
15,Cc1cccc(CN2CCC(NS(C)(=O)=O)CC2)n1,10.63%
16,COCCNc1nc2c(c(NCCc3cccs3)n1)CCNCC2,55.02%
17,COc1ccc(Cl)cc1C(C(=O)O)N(C)Cc1ccon1 (stereo not drawn),-13.11%
18,Cc1ccc(-c2cn[nH]c2C2CCCN(c3ncccn3)C2)cc1 (stereo not drawn),-0.9903%
19,Cc1nc(Nc2nncs2)cc(C2CCCN2)n1.Cl (stereo not drawn),5.522%
20,COCC(O)CN1CC(C)(C)CN(C(=O)CCc2ccccc2)CC1=O (stereo not drawn),27.88%
21,COc1ccc(OCCN2CCC(N3CCNC3=O)CC2)cc1,47.29%
22,CO[C@@H]1CO[C@@]2(CCCN(Cc3nc(C)cs3)C2)C1.O=C(O)C(F)(F)F,0.7459%

row,Compound,Percent Effect
1,COCCNC(=O)Cn1c(-c2cccc(Cl)c2)nc(C)c(CCO)c1=O,68.55%
2,CC(=O)N1CCCC1c1nnn2cc(NCc3cccnc3)ccc12.O=C(O)C(F)(F)F.O=C(O)C(F)(F)F (stereo not drawn),27.19%
3,CC(NC(=O)OC(C)(C)C)c1nnc(S(=O)(=O)Cc2ccccc2Cl)o1 (stereo not drawn),10.13%
4,CN1CCCC1c1cccc(Cc2ccccc2F)n1 (stereo not drawn),69.94%
5,O=C(O)C(F)(F)F.O=C(c1cnccn1)N1CC2(CCN(Cc3ccsc3)C2)C1,-14.16%
6,CNc1cncc(C2CCCN2S(=O)(=O)c2ccccc2)n1 (stereo not drawn),-16.46%
7,O=C1CN(C(=O)c2ccc(Cl)cc2)CC(O)CN1Cc1cccs1 (stereo not drawn),16.61%
8,CCC(=O)N1CCC(c2cncc(Oc3cccnc3)n2)CC1,-19.43%
9,O=C(NCc1ccccn1)[C@]12COC[C@H]1CN(Cc1cccnc1)C2.O=C(O)C(F)(F)F.O=C(O)C(F)(F)F.O=C(O)C(F)(F)F,-8.191%
10,Cc1nc[nH]c1CN1C[C@@H]2CC[C@H](C1)N(C(=O)c1cnn(C)c1)C2,-6.364%
11,Cc1cs/c(=N\C(=O)c2c3c(nc4onc(C)c24)CCC3)[nH]1,-0.1888%
12,Cc1ccsc1CN(Cc1cccnc1)C1CC(C)(C)NC(C)(C)C1.O=C(O)CC(O)(CC(=O)O)C(=O)O,-32.2%
13,Cc1nc(C2(O)CCCNCC2)sc1CCOc1ccc(F)cc1.Cl (stereo not drawn),-29.66%
14,COc1ccc(OC)c([C@@H]2N[C@H](c3nccs3)Cc3ccsc32)c1,6.308%
15,CC(C)Nc1nc(N2CCCC2)nc2c1CN(c1ncc(F)cn1)CC2,18.45%
16,CC(c1cccc(-c2ncccc2F)c1)N(C)C (stereo not drawn),76.79%
17,CC(C)c1nn(C)c(N(C)C)c1CNCc1cccc2cccnc12.Cl,16.12%
18,CCOCc1ccc(CNc2cncc(-n3cccn3)n2)cc1,-0.9926%
19,CCc1ccc(CN(CCN(C)C)Cc2ccc(C)s2)nc1,88.98%
20,CNC(=O)CN1CCOCC2(CCCN(Cc3ccc(F)cc3)C2)C1.O=C(O)C(F)(F)F.O=C(O)C(F)(F)F (stereo not drawn),-6.144%
21,O=C(O)C(F)(F)F.c1cnc(N2CCO[C@H]3[C@H](OCC4CC4)CC[C@@H]32)nc1,10.71%
22,COc1cccc(OC)c1CNC(Cc1ccsc1)c1ccc(C)cn1 (stereo not drawn),103.5%

row,Compound,Percent Effect
1,O=C(NC[C@H]1OC[C@@H]2CN(Cc3ccco3)CC[C@@H]21)c1cccnc1.O=C(O)C(F)(F)F.O=C(O)C(F)(F)F,-10.25%
2,CCN1C(=O)CC[C@]12CC[C@@H](NC(=O)NCc1cccnc1)CC2.O=C(O)C(F)(F)F,4.335%
3,COc1coc(CN2CCCC(CCc3ccc(F)cc3)C2)cc1=O (stereo not drawn),-2.405%
4,CNC(=O)[C@H]1CO[C@H]2CCN(Cc3ccc4ccccc4n3)C[C@H]2C1.O=C(O)C(F)(F)F.O=C(O)C(F)(F)F,-6.104%
5,Cc1noc(C)c1CN1C[C@@H]2COC[C@@H](CC(=O)N3CCCCO3)[C@@H]2C1.O=C(O)C(F)(F)F,-4.663%
6,CCc1[nH]c2c(CNc3cncc(C(=O)OC)n3)cc(C)cc2c1C,0.7071%
7,Cc1ccc(CN(Cc2nc3c(cnn3C)c(=O)[nH]2)C(C)C)s1,-2.161%
8,O=C(c1ccccn1)N1CCc2c(nc(-c3ccncc3)[nH]c2=O)C1,-10.2%
9,O=C(O)C(F)(F)F.O=C(O)C(F)(F)F.c1cnc(N2CC3(CCN(Cc4cccnc4)C3)C2)nc1,-26.88%
10,O=C(CCC(=O)N1CCC(c2noc3cc(F)ccc23)CC1)NC1CC1,83.45%
11,CCc1cc(CN2C[C@H]3CC[C@@H]2CN(C2Cc4ccccc4C2)C3)on1,30.93%
12,O=C(O)C(F)(F)F.O=C1COC2(CCN(C(=O)C3CC=CC3)CC2)CN1Cc1cccnc1,-29.72%
13,O=S(=O)(Cc1nc(C2CC2)no1)c1ccccc1F,12.43%
14,Br.Cn1cc(CN2CCOC(c3cccc(-c4cncnc4)n3)C2)cn1 (stereo not drawn),-10.8%
15,O=C(O)C(F)(F)F.O=C(c1ccc[nH]1)N1CCc2c(COCC3CC3)cncc2C1,-0.4009%
16,CCCn1ccnc1CNC(=O)C1COc2cc(OC)ccc2C1 (stereo not drawn),80.42%
17,CCN(Cc1ccncc1)C(=O)CCn1c(C)cc2ccccc21,10.06%
18,Cc1cccc(CN2C(=O)CCC23CCNCC3)n1.O=C(O)C(F)(F)F.O=C(O)C(F)(F)F,-5.538%
19,O[C@@H]1CN(c2nc3ccccc3o2)CC[C@H]1c1ccc2c(c1)OCO2,-10.34%
20,CN(C)C(=O)c1ccc2c(c1)N(C)C(CC(=O)NCc1ccno1)CO2 (stereo not drawn),79.27%
21,Cc1ccc2c(c1)C(NC(=O)N(C)C)CC21CCN(CC2CC2)CC1.O=C(O)C(F)(F)F (stereo not drawn),-3.475%
22,CC(C)Cc1ccc(C(=O)Cn2cnnc2[S+](C)[O-])cc1 (stereo not drawn),59.76%
